Source: PubChem (National Center for Advancing Translational Sciences (NCATS))
CtBP-E1A inh = qHTS Assay for Inhibitors of the CtBP/E1A Interaction. CtBP / adenovirus E1A interaction (AlphaScreen). AlphaScreen GST-E1A/His-CtBP binding, 1536-well; stronger effect = lower value. activity change, % (test concentration not listed). 0.49% of 340,000 active. AID 651724, 2012; in the data active = activity change below about -65%; inconclusive = mostly about -30% to -63%
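AlphaScreen with 125 nM GST-E1A and 125 nM His-CtBP (5X stocks) in Tris pH 8.0, 300 mM NaCl, BSA, Tween 20, TCEP. Compounds preincubated 2 h at 37 deg C, then glutathione donor/nickel acceptor beads added for 1 h at 37 deg C in dark.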
Six1-Eya2 inh = qHTS Assay for Inhibitors of the Six1/Eya2 Interaction; activity change, % (test concentration not listed); AID 651725, 2012; AlphaScreen GST-Six1/His-Eya2 binding, biochemical; stronger effect = lower value; 0.56% of 360,000 active; Homeobox protein SIX1 (Homo sapiens) + Protein phosphatase EYA2 (Homo sapiens), …; in the data active = activity change below about -65%; inconclusive = mostly about -30% to -63%
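AlphaScreen with GST-Six1 and His-Eya2 (5X mix: 250 nM and 500 nM), glutathione donor and nickel acceptor beads; buffer 50 mM Tris pH 8.0, 300 mM NaCl, 1 mM TCEP; 1 h at 37 C in the dark.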
RORgamma inh = qHTS for inhibitors of ROR gamma transcriptional activity. Nuclear receptor ROR-gamma (Mus musculus), P51450. Drosophila S2 Gal4-RORgamma UAS-luciferase reporter, 20 h. Potency, µM (highest dose often 53.6 µM), most hits filed as inhibitors. 5.4% of 310,000 active. AID 2551, 2010; note: nearly all actives have a fitted effect of over 60% in size
Target sequence (P51450 whole entry, looked up, the tested form may be a part): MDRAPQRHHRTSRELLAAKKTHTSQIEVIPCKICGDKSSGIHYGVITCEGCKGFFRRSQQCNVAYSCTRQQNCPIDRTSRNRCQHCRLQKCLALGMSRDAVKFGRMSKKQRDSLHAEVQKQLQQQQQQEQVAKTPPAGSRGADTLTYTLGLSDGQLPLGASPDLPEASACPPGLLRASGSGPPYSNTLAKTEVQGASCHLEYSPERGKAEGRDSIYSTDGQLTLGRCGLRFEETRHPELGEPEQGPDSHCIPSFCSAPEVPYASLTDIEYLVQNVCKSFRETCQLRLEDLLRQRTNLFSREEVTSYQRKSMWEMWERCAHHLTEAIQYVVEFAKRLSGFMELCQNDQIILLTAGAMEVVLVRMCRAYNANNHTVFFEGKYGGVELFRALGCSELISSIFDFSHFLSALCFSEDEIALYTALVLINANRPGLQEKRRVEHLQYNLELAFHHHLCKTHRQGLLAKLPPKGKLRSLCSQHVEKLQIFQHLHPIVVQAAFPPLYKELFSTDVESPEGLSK
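Read-out: Photinus luciferase luminescence; inhibitors lower reporter signal. Insect Schneider cells with Gal4-ROR gamma fusion under metallothionein promoter, UAS reporter; 700 uM final copper sulfate induction, 20 hr, ambient temperature.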
VP16 counter = VP16 counterscreen qHTS for inhibitors of ROR gamma transcriptional activity. Drosophila S2 Gal4-VP16 UAS-luciferase, luminescence, 20 h. Potency, µM (highest dose often 53.6 µM), actives largely listed as inhibitors. 3.5% of 310,000 active;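 note: Gal4-VP16 expression switched on by copper sulfate through the metallothionein promoter; nearly all actives have a fitted effect of over 50% in size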
p53 reactivation = qHTS assay for re-activators of p53 using a Luc reporter; H1299 p53-A138V BP100-luciferase reporter, luminescence, 24 h; Potency, µM (top dose mostly 92.2 µM), actives largely listed as activators; 0.063% of 320,000 active; note: nearly all actives have a fitted effect of over 45% in size
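p53-null H1299 cells stably carrying temperature-sensitive p53-A138V and a BP100-luciferase reporter were pinned with compounds (4-point, 1:5 series) and held 24 hrs at 37 deg C. Luminescence was read 10 min after detection reagent.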
Numbers stand for hits; i = inactive; ? = inconclusive; nt = no result shown; [ ] = another dose, or the depositor's remark. Hits are enriched below; roughly 5.4% of the tested compounds scored in any of these assays. Unless noted, calls come from the whole dose curve; as a rule, active = well fitted curve in the direction sought with a large enough effect; inconclusive = small, poorly fitted or top-dose-only effect, or another doubt; inactive = no such curve, though single readings can be large; an effect the other way counts as inactive or inconclusive.

SMILES	CtBP-E1A inh	Six1-Eya2 inh	RORgamma inh	VP16 counter	p53 reactivation
O=[N+]([O-])c1cccc(S(=O)(=O)c2ccc(NCCO)c([N+](=O)[O-])c2)c1	i	i	i	i	i
CCOC(=O)Cn1cc(/C=C/[N+](=O)[O-])c2ccccc21	nt	i	?	12.6µM	i
Cc1ccc(CCNC(=O)c2cccc(N3CCCC3=O)c2)cc1	i	i	i	i	i
CCOc1ccc(NC(=S)NC(=O)/C=C/c2ccc(OC)c(OC)c2)c([N+](=O)[O-])c1	i	i	1.1µM	2.5µM	i
CCCCCCOC(=O)C[N+](C)(C)CCOC1CC2CCC1(C)C2(C)C (stereo not drawn)	i	i	?	i	i
O=C(CSc1ccccc1)NC1=NCCS1	i	i	i	i	i
O=C(Oc1c(CN2CCOCC2)cc(Cl)c2cccnc12)c1ccc(F)cc1	-92	-91	i	i	i
O=C(Nc1nc2ccccc2c(=O)s1)c1ccco1	nt	i	i	i	i
O=C1C(Cl)=C(NCCc2ccccc2)C(=O)N1CCc1ccccc1	i	i	i	i	i
COc1ccc(NC(=O)Cc2ccc(Cl)c(Cl)c2)cn1	nt	i	i	i	i
COc1cccc(Cn2c(=S)[nH]c3ccc(N4CCOCC4)cc3c2=O)c1	i	i	2.82µM	6.31µM	i
N=C1SCC(=O)N1c1ncc(Cc2ccc(F)cc2)s1	i	i	0.316µM	0.199µM	i
O=C(NC(Nc1nc2ccc([N+](=O)[O-])cc2s1)(C(F)(F)F)C(F)(F)F)c1cccnc1	i	i	?	6.31µM	i
Cc1ccc(-c2n[nH]c(=S)n2/N=C/c2c(C)nn(-c3ccccc3)c2C)cc1	i	i	6.3µM	?	i
CCC(C)NC(=O)CNC(=S)N(Cc1ccc(F)cc1)C1CCCCC1 (stereo not drawn)	i	i	i	i	i
CCC1CCCCN1C(=O)CN1C(=O)c2ccccc2S1(=O)=O (stereo not drawn)	i	i	nt	nt	i
S=C(Nc1ccccc1)N1CCC(Cc2ccccc2)CC1	i	i	6.3µM	6.3µM	nt
CCc1c(C)sc(NC(=O)CC#N)c1C#N	-67.0	?	i	i	i
COc1ccc(OC)c(NC(=O)c2ccc3c(=O)n(CCc4ccccc4)c(=S)[nH]c3c2)c1	i	i	0.794µM	0.891µM	i
Cc1ccc(C(=O)NCCc2cccs2)cc1	i	i	?	5.6µM	i
COc1ccc(C2CC(c3ccc(Cl)cc3)Nc3nc(NC(=O)c4ccco4)nn32)cc1 (stereo not drawn)	i	i	0.708µM	0.159µM	i
COc1ccccc1NC(=S)NCC1CCC(CNC(=S)Nc2ccccc2OC)CC1 (stereo not drawn)	i	i	i	i	i
S=c1[nH]nc(-c2cccnc2)n1Cc1ccccc1	i	i	?	?	i
COc1ccc(OC)c(NC(=S)NCc2ccc(S(N)(=O)=O)cc2)c1	i	i	i	i	i
C=CCC(CC=C)(NC(=O)c1ccccc1)c1ccccc1	i	i	i	17.8µM	i
SMILES	CtBP-E1A inh	Six1-Eya2 inh	RORgamma inh	VP16 counter	p53 reactivation
N#Cc1ccc(NN=Nc2ccccc2C#N)cc1	i	i	nt	nt	nt
COc1ccccc1C(=O)Nc1nnn(C)n1	i	i	i	i	i
O=C(O)CSc1cc(C(=O)c2cc(F)ccc2O)cn2c(=O)c3c(-c4ccccc4)csc3nc12	nt	i	35µM	i	i
CCOC(=O)C1=C(C)N(CC)C(=S)NC1c1ccc(Cl)cc1 (stereo not drawn)	i	i	7.1µM	6.3µM	i
COC(=O)C(Cc1c[nH]c2ccccc12)NC(=O)c1cccs1 (stereo not drawn)	nt	i	i	i	i
COC(=O)N[C@@H](c1cccc(F)c1)[C@@H](C)[N+](=O)[O-]	nt	nt	i	i	nt
CCn1c(=O)c2c(n3c(=S)[nH]nc13)-c1ccccc1CC21CCCCC1	i	i	2.8µM	i	i
Cc1c(C(=O)NC(=S)Nc2ccc(N3CCOCC3)cc2)cccc1[N+](=O)[O-]	i	i	8.9µM	i	i
COCCNC(=O)C(c1cccs1)N(C(=O)Cn1nnc2ccccc21)c1ccccc1 (stereo not drawn)	i	i	i[0.365 µM]	nt	i
